Data from the supplement of paper PMC10849652.
The full data set covers some 8,800 targets. This sample favours those with a hit. About 0.5% of all pairs of compound and target were hits.

What was measured:
Test in all cases: log2 fold change, soluble protein after heating vs DMSO (PISA); higher = thermal stabilisation; K562 lysate, 10 uM; active = over 0.2 and 3.5 SD of the protein, either way, in both replicates (recomputed)
[1] = compound: C1=CC=C(C=C1)[C@H](COC2=CC3=C(C=C2)NC(=O)N3)NC(=O)C4=CC=CN(C4=O)CC5=CC(=C(C=C5)F)F
How it was run: (§1)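 Log-two fold change in thermal stability relative to solvent controls is reported from duplicates. For each sample, crude K562 extract from dounce-homogenised pellets in PBS pH 7.4 with 1 mM MgCl2, at 1 mg/mL protein, was treated with 10 μM compound for 30 min. Aliquots heated for 3 min across 48°C-58°C were pooled, brought to 0.5% NP-40 at 4°C and cleared at 21,000xg for 90 min. The supernatant was quantified by TMTpro 16plex LC-MS/MS with channel sums equalised.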

[2] = compound: CC1=C(SC2=C1C(=N[C@H](C3=NN=C(N32)C)CC(=O)N)C4=CC=C(C=C4)Cl)C
How it was run: as §1

[3] = compound: CC1=C2C(=CC=C1)N=C(N(C2=O)C3=CC=CC=C3C)CN4C=NC5=C(N=CN=C54)N
How it was run: as §1

[4] = compound: Cc1sc2c(c1C)C(c1ccc(Cl)cc1)=N[C@@H](CC(=O)OC(C)(C)C)c1nnc(C)n1-2
How it was run: as §1

[5] = compound: c1ccc([C@@H]2C[C@H]2NC2CCNCC2)cc1
How it was run: as §1

IRAK-1-4 Inhibitor I = compound: C1COCCN1CCN2C3=CC=CC=C3N=C2NC(=O)C4=CC(=CC=C4)[N+](=O)[O-] [IRAK-1-4 Inhibitor I]
How it was run: as §1

Measured: log2 fold change

CCNK isoform 4 (UniProt O75909)
inactive: [1] -0.018 | [2] -0.045 | [3] -0.026 | [4] -0.047 | [5] -0.175

C2CD5 isoform 3 (UniProt Q86YS7)
inactive: [1] 0.015 | [2] 0.059 | [3] 0.014 | [4] -0.009 | [5] -0.169

BUB1B isoform 3 (UniProt O60566)
UniProt O60566, sequence (O60566 whole entry, looked up): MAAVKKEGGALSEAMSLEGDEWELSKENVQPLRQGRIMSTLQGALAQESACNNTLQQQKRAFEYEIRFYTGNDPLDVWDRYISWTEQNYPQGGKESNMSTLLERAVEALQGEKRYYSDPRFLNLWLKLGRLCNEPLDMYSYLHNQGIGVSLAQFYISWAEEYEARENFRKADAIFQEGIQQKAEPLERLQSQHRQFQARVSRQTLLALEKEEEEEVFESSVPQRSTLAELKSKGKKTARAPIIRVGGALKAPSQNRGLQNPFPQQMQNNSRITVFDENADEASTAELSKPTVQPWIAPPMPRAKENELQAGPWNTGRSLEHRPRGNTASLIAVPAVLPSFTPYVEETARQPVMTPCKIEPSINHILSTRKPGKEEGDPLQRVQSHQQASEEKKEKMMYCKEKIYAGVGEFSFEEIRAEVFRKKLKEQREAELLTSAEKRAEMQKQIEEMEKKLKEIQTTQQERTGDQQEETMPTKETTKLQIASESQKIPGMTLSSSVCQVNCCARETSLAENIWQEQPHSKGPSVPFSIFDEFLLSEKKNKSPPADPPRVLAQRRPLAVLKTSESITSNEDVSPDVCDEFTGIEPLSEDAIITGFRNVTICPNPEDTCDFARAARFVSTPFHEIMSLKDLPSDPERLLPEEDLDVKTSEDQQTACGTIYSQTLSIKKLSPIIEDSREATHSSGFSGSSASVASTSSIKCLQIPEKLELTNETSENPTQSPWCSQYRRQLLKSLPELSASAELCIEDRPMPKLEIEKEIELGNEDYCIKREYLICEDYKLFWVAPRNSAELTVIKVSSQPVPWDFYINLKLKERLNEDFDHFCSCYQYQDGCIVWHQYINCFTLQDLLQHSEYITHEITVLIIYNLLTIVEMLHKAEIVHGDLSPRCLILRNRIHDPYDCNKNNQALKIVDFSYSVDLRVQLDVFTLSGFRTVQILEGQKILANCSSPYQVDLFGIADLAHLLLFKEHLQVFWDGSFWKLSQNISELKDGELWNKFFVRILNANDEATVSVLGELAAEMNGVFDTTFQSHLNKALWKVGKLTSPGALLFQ
inactive: [1] -0.013 | [2] -0.005 | [3] 0.027 | [4] -0.003 | [5] 0.02

AURKA (UniProt O14965)
UniProt O14965, sequence (O14965 whole entry, looked up): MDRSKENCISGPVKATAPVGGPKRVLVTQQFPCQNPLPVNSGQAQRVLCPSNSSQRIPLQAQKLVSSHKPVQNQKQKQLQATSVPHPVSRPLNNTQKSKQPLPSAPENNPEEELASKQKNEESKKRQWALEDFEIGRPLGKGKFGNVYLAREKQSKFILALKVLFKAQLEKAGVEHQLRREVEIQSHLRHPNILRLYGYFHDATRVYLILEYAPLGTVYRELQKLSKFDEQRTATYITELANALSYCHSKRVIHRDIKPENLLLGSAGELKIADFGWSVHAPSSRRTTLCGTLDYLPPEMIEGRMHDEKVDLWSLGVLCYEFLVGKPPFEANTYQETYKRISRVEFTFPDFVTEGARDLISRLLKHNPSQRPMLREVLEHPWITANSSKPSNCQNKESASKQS
inactive: [1] -0.053 | [2] -0.001 | [3] -0.042 | [4] -0.055 | [5] -0.157

CHD5 (UniProt Q8TDI0)
inactive: [1] -0.039 | [2] 0.003 | [3] -0.002 | [4] 0.085 | [5] 0.032

CEP128 (UniProt Q6ZU80)
inactive: [1] -0.38 | [2] 0.338 | [3] -0.023 | [4] -0.125 | [5] -0.507

CARHSP1 (UniProt Q9Y2V2)
inactive: [1] -0.031 | [2] 0.027 | [3] 0.019 | [4] -0.053 | [5] 0.005

CCNY (UniProt Q8ND76)
UniProt Q8ND76, sequence (Q8ND76 whole entry, looked up): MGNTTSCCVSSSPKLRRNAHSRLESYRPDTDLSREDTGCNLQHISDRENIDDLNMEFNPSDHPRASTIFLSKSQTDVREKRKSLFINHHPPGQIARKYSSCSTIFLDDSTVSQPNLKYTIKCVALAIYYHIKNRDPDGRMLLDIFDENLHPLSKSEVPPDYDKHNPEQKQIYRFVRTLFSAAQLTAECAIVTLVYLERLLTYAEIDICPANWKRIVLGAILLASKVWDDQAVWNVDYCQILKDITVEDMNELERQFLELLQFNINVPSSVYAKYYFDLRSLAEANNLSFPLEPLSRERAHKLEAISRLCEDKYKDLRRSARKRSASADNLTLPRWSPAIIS
inactive: [1] -0.04 | [2] 0.048 | [3] -0.104 | [4] -0.064 | [5] -0.028

C5orf51 (UniProt A6NDU8)
inactive: [1] -0.047 | [2] -0.023 | [3] 0.001 | [4] -0.026 | [5] 0.092

BSDC1 (UniProt Q9NW68)
UniProt Q9NW68, sequence (Q9NW68 whole entry, looked up): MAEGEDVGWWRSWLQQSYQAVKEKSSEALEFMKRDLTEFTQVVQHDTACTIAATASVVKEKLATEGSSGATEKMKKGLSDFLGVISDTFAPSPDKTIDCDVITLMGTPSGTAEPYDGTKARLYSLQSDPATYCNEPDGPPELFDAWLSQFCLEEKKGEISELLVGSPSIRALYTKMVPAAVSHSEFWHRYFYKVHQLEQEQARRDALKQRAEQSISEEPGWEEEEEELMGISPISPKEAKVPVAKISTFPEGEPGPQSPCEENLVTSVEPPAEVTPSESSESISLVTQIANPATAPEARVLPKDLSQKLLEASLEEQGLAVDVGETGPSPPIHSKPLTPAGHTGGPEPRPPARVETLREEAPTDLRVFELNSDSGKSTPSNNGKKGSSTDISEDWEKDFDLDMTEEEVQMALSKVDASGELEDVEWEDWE
inactive: [1] 0.155 | [2] -0.025 | [3] 0.021 | [4] -0.004 | [5] -0.026

CDC16 (UniProt Q13042)
UniProt Q13042, sequence (Q13042 whole entry, looked up): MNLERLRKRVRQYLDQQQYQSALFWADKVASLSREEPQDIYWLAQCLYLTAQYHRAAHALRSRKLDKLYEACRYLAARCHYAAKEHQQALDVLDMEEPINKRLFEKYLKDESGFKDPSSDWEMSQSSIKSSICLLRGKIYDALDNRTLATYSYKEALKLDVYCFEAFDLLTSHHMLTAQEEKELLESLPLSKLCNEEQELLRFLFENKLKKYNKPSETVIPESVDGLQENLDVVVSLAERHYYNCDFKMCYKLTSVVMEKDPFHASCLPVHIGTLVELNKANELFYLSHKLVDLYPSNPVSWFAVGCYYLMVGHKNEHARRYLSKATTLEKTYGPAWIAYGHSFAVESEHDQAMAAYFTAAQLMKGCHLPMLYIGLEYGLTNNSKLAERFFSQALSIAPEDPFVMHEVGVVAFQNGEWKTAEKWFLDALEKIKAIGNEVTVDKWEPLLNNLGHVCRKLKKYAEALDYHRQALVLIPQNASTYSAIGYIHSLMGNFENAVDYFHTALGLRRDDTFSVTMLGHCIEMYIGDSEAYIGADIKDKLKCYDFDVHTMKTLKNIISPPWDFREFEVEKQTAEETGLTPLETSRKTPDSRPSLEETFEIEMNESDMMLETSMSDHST
inactive: [1] -0.038 | [2] 0.027 | [3] 0.025 | [4] 0.03 | [5] 0.021

C9orf72 (UniProt Q96LT7)
UniProt Q96LT7, sequence (Q96LT7 whole entry, looked up): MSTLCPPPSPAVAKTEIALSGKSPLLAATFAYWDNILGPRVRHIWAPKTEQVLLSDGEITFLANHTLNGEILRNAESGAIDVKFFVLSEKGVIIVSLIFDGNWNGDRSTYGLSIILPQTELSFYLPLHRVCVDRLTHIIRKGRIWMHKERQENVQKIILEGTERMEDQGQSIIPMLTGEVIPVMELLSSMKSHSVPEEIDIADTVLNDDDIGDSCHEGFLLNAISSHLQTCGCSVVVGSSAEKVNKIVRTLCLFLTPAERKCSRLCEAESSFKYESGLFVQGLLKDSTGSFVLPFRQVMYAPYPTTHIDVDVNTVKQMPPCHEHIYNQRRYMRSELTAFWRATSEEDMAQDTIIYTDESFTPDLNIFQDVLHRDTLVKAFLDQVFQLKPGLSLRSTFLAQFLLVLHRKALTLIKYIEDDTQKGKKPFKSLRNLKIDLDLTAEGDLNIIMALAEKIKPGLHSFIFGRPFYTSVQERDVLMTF
inactive: [1] -0.012 | [2] 0.049 | [4] -0.028 | [5] 0.002

CD80 (UniProt P33681)
inactive: [3] 0.032 | [4] 0.018 | [5] 0.048

ATXN2 (UniProt F8WB06)
inactive: [4] -0.014

CHD9 (UniProt Q3L8U1)
inactive: [3] -0.074 | [4] 0.236 | [5] 0.232

CARHSP1 (UniProt H3BNU9)
inactive: [1] -0.034 | [2] -0.224 | [5] 0.094

C15orf39 (UniProt Q6ZRI6)
inactive: [1] -0.095 | [2] 0.049 | [4] 0.032 | [5] 0.161

C3AR1 (UniProt Q16581)
inactive: [1] 0.121 | [2] 0.024 | [5] -0.083

ATE1 (UniProt O95260)
inactive: [1] 0 | [2] 0.07 | [5] -0.125

BTRC (UniProt Q9Y297)
UniProt Q9Y297, sequence (Q9Y297 whole entry, looked up): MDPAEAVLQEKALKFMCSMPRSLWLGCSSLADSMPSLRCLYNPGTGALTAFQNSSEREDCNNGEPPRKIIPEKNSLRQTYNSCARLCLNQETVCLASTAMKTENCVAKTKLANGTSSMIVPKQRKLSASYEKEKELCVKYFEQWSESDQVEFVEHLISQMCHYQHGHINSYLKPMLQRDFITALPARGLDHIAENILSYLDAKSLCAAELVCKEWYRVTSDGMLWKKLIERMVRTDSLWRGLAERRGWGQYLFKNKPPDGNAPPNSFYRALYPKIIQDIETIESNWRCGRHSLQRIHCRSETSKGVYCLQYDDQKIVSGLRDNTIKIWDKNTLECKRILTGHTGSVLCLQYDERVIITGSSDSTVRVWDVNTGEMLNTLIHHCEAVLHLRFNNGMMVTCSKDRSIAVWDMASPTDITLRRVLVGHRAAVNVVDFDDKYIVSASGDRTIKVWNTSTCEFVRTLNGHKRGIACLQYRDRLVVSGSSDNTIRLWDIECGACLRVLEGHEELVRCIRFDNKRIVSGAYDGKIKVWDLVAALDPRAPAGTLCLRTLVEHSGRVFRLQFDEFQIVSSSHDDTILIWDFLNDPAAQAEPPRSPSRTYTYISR
inactive: [1] 0.024 | [2] -0.042 | [3] -0.003 | [5] -0.048

CASC1 (UniProt Q6TDU7)
UniProt Q6TDU7, sequence (Q6TDU7 whole entry, looked up): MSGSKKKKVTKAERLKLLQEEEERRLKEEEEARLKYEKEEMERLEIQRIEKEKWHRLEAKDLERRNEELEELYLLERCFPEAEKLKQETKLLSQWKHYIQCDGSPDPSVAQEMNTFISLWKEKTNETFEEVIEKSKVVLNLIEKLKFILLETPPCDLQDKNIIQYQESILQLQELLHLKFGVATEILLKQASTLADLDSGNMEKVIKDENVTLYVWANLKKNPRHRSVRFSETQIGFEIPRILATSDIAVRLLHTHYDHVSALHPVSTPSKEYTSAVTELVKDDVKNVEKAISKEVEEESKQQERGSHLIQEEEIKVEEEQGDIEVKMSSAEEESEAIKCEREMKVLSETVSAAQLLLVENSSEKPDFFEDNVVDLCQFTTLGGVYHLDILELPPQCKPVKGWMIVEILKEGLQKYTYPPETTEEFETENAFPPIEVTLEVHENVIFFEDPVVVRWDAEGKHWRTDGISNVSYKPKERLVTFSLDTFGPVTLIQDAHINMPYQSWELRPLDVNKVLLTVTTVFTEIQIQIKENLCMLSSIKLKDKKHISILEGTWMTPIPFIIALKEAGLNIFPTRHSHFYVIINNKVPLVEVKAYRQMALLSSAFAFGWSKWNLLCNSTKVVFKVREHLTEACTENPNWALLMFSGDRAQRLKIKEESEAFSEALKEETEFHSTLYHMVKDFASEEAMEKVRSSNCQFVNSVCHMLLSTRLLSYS
inactive: [1] -0.256 | [2] 0.037 | [5] 0.046

BCORL1 isoform 3 (UniProt Q5H9F3)
inactive: IRAK-1-4 Inhibitor I -0.141 | [3] 0.029 | [4] 0 | [5] -0.382

CCND3 (UniProt P30281)
inactive: [1] 0.043 | [2] 0.051 | [4] 0.036 | [5] -0.023

CDC25A (UniProt P30304)
inactive: [4] -0.064

BMT2 (UniProt Q1RMZ1)
inactive: [5] 0.123

CENPV (UniProt Q7Z7K6)
UniProt Q7Z7K6, sequence (Q7Z7K6 whole entry, looked up): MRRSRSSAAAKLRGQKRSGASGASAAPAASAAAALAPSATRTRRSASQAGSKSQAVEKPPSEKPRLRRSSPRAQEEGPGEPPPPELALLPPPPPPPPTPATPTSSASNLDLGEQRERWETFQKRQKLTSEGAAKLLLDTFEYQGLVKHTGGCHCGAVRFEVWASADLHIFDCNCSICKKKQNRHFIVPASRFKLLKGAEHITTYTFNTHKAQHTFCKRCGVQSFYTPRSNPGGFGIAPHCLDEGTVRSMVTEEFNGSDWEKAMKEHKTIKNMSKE
inactive: [1] 0.059 | [2] -0.217 | [3] -0.201 | [5] 0.166

CEP295 isoform 3 (UniProt Q9C0D2)
inactive: [1] -0.154 | [2] 0.045 | [5] 0.024

CACUL1 (UniProt Q86Y37)
inactive: [3] -0.046 | [4] 0.088 | [5] 0.111

CAD (UniProt H7BZB3)
inactive: [3] -0.011 | [5] -0.003

CASP7 isoform 3 (UniProt P55210)
inactive: [1] 0.035 | [2] -0.02 | [4] -0.105
